Experimental data published in the supplement of paper PMC10849652.
About 7,900 targets were measured; listed, in parts, are those with a hit and a random draw of the rest. About 0.6% of all pairs of compound and target were hits. Unmarked numbers belong to inactive results.

How the values were obtained:
Assay in all cases: log2 fold change, soluble protein after heating vs DMSO (PISA); higher = thermal stabilisation; K562 cells, 10 uM, 30 min; active = over 0.2 and 3.5 SD of the protein, either way, in both replicates (recomputed)
saracatinib = compound: CN1CCN(CCOc2cc(OC3CCOCC3)c3c(Nc4c(Cl)ccc5c4OCO5)ncnc3c2)CC1 [saracatinib]
In short: (§1)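 Soluble protein was defined as the supernatant after 21,000xg for 90 min. It came from K562 cells at 2×10^6 cells/mL given 10 μM compound for 30 min, heated in aliquots for 3 min across 48°C-58°C, pooled, and extracted in PBS with 0.5% NP-40 at 4°C, and was quantified by TMTpro 16plex LC-MS/MS with equalised channel sums. Thermal stability against control samples, from duplicates, is reported as log2 fold change.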

sotrastaurin = compound: CN1CCN(c2nc(C3=C(c4c[nH]c5ccccc45)C(=O)NC3=O)c3ccccc3n2)CC1 [sotrastaurin]
In short: as §1

alvocidib = compound: CN1CC[C@H](c2c(O)cc(O)c3c(=O)cc(-c4ccccc4Cl)oc23)[C@H](O)C1 [alvocidib]
In short: as §1

Tubastatin A = compound: CN1CCc2c(c3ccccc3n2Cc2ccc(C(=O)NO)cc2)C1 [Tubastatin A]
In short: as §1

[1] = compound: CNC(=O)C1=CC=CC=C1NC2=NC(=NC=C2Cl)NC3=C(C=C(C=C3)N4CCOCC4)OC
In short: as §1

defactinib = compound: CNC(=O)c1ccc(Nc2ncc(C(F)(F)F)c(NCc3nccnc3N(C)S(C)(=O)=O)n2)cc1 [defactinib]
In short: as §1

rucaparib = compound: CNCc1ccc(-c2[nH]c3cc(F)cc4c3c2CCNC4=O)cc1 [rucaparib]
In short: as §1

[2] = compound: CNc1nc(-c2ccc3c(N)n[nH]c3c2)cc(N2C[C@@H](C(=O)NC3CCCCC3)CC[C@H]2C)n1
In short: as §1

encorafenib = compound: COC(=O)N[C@@H](C)CNc1nccc(-c2cn(C(C)C)nc2-c2cc(Cl)cc(NS(C)(=O)=O)c2F)n1 [encorafenib]
In short: as §1

[3] = compound: COC(=O)[C@H](CCSC)NC(=O)C1=C(C=C(C=C1)NC[C@H](CS)N)C2=CC=CC=C2
In short: as §1

[4] = compound: COC1=CC=C(C=C1)CN2C=CC3=C2C=C(C=C3)C(=O)NO
In short: as §1

filanesib = compound: CON(C)C(=O)N1N=C(c2cc(F)ccc2F)S[C@@]1(CCCN)c1ccccc1 [filanesib]
In short: as §1

zotarolimus = compound: CO[C@H]1C[C@@H]2CC[C@@H](C)[C@@](O)(O2)C(=O)C(=O)N2CCCC[C@H]2C(=O)O[C@H]([C@H](C)C[C@@H]2CC[C@H](n3cnnn3)[C@H](OC)C2)CC(=O)[C@H](C)/C=C(\C)[C@@H](O)[C@@H](OC)C(=O)[C@H](C)C[C@H](C)/C=C/C=C/C=C/1C [zotarolimus]
In short: as §1

idasanutlin = compound: COc1cc(C(=O)O)ccc1NC(=O)[C@@H]1N[C@@H](CC(C)(C)C)[C@](C#N)(c2ccc(Cl)cc2F)[C@H]1c1cccc(Cl)c1F [idasanutlin]
In short: as §1

alisertib = compound: COc1cc(Nc2ncc3c(n2)-c2ccc(Cl)cc2C(c2c(F)cccc2OC)=NC3)ccc1C(=O)O [alisertib]
In short: as §1

[5] = compound: COc1cc2nc(-c3cc(F)ccc3O)nc(N[C@@H]3CNC[C@H]3C(C)(C)O)c2cc1OC
In short: as §1

gefitinib = compound: COc1cc2ncnc(Nc3ccc(F)c(Cl)c3)c2cc1OCCCN1CCOCC1 [gefitinib]
In short: as §1

[6] = compound: COc1cccc2cc(-c3nc([C@H]4CC[C@H](C(=O)O)CC4)n4ncnc(N)c34)[nH]c12
In short: as §1

lapatinib = compound: CS(=O)(=O)CCNCc1ccc(-c2ccc3ncnc(Nc4ccc(OCc5cccc(F)c5)c(Cl)c4)c3c2)o1 [lapatinib]
In short: as §1

pictilisib = compound: CS(=O)(=O)N1CCN(Cc2cc3nc(-c4cccc5[nH]ncc45)nc(N4CCOCC4)c3s2)CC1 [pictilisib]
In short: as §1

Chain of UniProt Q9Y2I8 (Q9Y2I8 whole entry, looked up): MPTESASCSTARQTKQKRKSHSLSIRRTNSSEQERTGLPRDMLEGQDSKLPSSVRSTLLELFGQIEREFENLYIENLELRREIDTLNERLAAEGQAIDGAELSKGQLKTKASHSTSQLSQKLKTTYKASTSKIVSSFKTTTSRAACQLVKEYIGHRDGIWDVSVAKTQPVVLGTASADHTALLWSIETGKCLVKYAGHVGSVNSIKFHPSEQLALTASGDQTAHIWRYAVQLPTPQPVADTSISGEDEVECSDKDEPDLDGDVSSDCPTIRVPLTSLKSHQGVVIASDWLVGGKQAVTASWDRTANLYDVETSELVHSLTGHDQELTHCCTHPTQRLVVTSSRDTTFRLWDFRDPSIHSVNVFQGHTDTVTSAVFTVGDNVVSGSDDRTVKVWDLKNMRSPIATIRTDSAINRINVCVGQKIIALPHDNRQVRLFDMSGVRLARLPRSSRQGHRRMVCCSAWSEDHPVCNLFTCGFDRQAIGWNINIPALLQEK
Chain of UniProt A0JNW5 (A0JNW5 whole entry, looked up): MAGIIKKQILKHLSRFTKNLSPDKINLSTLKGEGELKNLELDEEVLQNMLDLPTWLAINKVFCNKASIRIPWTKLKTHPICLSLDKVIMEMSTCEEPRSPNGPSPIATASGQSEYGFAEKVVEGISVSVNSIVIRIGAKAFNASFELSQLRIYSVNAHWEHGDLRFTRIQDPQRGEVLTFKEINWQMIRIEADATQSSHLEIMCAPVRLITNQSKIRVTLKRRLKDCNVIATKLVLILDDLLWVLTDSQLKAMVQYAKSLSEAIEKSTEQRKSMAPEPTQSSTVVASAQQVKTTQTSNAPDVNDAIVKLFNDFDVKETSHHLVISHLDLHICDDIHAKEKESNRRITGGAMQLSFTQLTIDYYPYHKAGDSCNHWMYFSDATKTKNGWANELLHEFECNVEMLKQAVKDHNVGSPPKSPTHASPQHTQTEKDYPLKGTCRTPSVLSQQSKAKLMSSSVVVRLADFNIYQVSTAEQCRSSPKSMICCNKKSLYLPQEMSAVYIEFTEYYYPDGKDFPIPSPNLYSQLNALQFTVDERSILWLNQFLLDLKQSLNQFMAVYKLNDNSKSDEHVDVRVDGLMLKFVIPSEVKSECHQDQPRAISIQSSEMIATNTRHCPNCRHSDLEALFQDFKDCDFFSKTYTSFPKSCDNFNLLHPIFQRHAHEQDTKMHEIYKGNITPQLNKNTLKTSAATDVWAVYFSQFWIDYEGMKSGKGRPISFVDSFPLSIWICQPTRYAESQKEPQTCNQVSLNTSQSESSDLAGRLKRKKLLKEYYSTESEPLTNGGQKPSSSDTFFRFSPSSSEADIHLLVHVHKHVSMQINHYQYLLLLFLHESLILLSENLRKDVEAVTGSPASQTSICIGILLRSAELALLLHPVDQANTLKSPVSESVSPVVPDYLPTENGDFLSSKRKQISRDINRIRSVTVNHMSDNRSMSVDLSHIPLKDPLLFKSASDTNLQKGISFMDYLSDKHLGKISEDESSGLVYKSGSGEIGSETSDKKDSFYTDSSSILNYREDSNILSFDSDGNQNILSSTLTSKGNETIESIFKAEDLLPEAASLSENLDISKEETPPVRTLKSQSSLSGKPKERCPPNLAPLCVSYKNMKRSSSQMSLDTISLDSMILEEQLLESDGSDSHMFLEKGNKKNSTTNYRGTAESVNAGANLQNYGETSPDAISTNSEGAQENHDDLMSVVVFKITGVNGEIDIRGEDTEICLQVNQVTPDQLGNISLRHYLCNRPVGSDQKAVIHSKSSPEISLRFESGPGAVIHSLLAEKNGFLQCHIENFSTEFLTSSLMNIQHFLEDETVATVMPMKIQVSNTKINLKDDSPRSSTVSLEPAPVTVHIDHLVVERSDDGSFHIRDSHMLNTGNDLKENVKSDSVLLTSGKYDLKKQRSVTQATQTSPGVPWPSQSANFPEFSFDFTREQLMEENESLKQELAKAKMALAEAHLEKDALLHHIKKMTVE
Chain of UniProt Q5U3C3 (Q5U3C3 whole entry, looked up): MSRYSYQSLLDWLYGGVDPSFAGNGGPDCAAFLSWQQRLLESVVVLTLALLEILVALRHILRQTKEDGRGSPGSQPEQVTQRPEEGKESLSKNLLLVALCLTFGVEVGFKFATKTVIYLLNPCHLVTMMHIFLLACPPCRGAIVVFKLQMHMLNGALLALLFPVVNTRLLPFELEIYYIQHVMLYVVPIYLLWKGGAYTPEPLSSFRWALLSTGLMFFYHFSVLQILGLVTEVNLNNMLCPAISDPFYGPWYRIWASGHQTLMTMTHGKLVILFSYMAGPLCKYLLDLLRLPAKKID
Chain of UniProt Q9H269 (Q9H269 whole entry, looked up): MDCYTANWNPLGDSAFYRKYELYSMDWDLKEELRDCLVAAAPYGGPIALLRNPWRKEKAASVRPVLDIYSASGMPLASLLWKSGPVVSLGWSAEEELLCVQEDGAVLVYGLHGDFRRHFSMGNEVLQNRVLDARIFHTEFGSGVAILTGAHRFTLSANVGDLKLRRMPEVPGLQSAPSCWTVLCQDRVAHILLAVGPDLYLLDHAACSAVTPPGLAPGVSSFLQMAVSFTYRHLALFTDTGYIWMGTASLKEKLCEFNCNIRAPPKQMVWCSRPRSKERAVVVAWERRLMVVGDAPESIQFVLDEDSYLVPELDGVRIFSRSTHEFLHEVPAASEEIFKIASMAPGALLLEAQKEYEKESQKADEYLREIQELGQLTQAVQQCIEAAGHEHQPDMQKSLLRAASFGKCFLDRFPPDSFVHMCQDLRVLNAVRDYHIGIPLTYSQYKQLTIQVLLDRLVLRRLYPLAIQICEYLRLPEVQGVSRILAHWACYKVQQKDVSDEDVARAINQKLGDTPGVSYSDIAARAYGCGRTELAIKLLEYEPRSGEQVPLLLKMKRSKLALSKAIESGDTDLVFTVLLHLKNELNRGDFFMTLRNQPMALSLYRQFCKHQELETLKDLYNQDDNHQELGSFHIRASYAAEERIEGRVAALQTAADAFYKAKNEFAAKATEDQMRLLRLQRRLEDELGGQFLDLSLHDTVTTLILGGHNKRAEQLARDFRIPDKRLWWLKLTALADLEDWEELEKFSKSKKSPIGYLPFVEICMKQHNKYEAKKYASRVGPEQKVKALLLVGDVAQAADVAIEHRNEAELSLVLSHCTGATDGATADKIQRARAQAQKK
Chain of UniProt P49754 (P49754 whole entry, looked up): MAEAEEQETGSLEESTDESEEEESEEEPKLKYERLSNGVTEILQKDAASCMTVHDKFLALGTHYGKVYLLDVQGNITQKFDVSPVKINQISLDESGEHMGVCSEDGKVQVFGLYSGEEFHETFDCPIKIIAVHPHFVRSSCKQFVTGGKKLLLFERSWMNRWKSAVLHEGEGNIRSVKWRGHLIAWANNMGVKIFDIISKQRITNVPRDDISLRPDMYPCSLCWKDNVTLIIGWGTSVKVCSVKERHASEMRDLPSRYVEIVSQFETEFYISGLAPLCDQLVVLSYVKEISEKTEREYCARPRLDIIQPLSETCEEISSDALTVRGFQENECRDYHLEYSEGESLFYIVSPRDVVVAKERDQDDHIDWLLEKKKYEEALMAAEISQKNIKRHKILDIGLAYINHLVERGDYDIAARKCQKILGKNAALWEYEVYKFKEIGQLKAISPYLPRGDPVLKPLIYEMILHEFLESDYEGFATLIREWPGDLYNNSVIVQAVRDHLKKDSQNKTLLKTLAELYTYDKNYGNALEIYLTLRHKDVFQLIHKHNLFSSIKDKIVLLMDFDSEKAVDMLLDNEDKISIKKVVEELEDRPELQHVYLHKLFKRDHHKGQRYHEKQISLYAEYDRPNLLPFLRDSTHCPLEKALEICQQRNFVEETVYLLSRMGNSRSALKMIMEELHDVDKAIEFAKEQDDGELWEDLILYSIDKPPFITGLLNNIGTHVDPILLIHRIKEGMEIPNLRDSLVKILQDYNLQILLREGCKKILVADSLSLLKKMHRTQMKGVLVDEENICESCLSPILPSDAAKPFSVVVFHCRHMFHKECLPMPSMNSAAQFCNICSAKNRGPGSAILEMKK
Chain of UniProt Q9H4I3 (Q9H4I3 whole entry, looked up): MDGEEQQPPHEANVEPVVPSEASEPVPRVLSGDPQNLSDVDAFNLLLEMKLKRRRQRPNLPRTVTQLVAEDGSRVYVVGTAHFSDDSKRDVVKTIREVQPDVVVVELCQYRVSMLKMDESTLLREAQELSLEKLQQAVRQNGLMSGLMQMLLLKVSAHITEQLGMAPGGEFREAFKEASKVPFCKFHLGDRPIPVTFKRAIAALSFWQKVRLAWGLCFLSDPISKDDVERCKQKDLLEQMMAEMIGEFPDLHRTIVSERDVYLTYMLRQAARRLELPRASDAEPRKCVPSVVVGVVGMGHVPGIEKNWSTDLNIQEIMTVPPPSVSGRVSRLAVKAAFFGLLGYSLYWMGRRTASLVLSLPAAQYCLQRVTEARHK
Chain of UniProt P98170 (P98170 whole entry, looked up): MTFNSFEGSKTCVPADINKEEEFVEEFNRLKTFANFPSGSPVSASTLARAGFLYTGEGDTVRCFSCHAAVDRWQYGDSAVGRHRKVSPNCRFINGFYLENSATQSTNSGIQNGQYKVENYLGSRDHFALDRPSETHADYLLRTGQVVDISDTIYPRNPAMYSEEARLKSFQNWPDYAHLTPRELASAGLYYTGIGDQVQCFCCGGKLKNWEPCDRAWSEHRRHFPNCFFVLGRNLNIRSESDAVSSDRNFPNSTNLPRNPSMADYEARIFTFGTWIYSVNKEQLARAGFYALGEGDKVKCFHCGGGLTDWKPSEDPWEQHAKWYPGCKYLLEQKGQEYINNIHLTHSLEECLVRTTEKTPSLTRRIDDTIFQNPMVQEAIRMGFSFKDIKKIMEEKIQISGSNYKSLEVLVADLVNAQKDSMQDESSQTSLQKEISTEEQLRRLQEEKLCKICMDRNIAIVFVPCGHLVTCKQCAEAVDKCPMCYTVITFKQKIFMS
Chain of UniProt Q15388 (Q15388 whole entry, looked up): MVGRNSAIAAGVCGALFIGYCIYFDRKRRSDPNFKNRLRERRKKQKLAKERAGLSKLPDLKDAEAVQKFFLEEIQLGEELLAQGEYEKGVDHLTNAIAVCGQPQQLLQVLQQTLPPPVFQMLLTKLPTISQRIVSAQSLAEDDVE

Row | Target | log2 fold change (saracatinib) | log2 fold change (sotrastaurin) | log2 fold change (alvocidib) | log2 fold change (Tubastatin A) | log2 fold change [1] | log2 fold change (defactinib) | log2 fold change (rucaparib) | log2 fold change [2] | log2 fold change (encorafenib) | log2 fold change [3] | log2 fold change [4] | log2 fold change (filanesib) | log2 fold change (zotarolimus) | log2 fold change (idasanutlin) | log2 fold change (alisertib) | log2 fold change [5] | log2 fold change (gefitinib) | log2 fold change [6] | log2 fold change (lapatinib) | log2 fold change (pictilisib)
1 | TMEM164 (UniProt Q5U3C3) | -0.13 | 0.197 | 0.025 | 0.012 | 0.033 | 0.06 | -0.233 | 0.061 | 0.211 | -0.003 | 0.045 | -0.306 | -0.039 | -0.031 | 0.211 | 0.098 | -0.013 | 0.198 | -0.06 | 0.008
2 | TOMM20 (UniProt Q15388) | 0.012 | -0.005 | -0.001 | -0.031 | -0.028 | -0.011 | -0.009 | -0.034 | -0.131 | 0.033 | -0.011 | -0.213 | 0.005 | -0.022 | -0.029 | -0.25 | 0.005 | -0.001 | 0.045 | 0.007
3 | UBA6 | -0.006 | -0.125 | -0.08 | -0.047 | 0.041 | -0.089 | 0.024 | 0.011 | 0.049 | -0.032 | 0.021 | -0.01 | 0.051 | -0.016 | -0.04 | -0.031 | 0.029 | -0.069 | 0.022 | 0.004
4 | VPS16 (UniProt Q9H269) | 0.026 | -0.171 | -0.028 | -0.001 | -0.071 | -0.042 | -0.049 | -0.054 | 0.196 | -0.022 | 0.018 | -0.093 | 0.033 | -0.065 | -0.056 | -0.009 | -0.1 | -0.017 | -0.006 | -0.044
5 | XIAP (UniProt P98170) | -0.149 | -0.119 | -0.108 | 0.002 | -0.033 | -0.12 | 0.107 | -0.075 | 0.081 | 0.033 |  | 0.046 | 0.008 | 0.009 | 0.089 | 0.085 | 0.115 | 0 | -0.01 | 0.054
6 | VPS53 isoform 4 (UniProt Q5VIR6) | 0.029 | -0.102 | -0.146 | 0.017 | -0.009 | -0.056 | 0.061 | -0.028 | 0.06 | -0.001 | 0.015 | -0.008 | 0.095 | -0.048 | 0.01 | 0.089 | 0.025 | 0.003 | 0.012 | -0.066
7 | UHRF1BP1L (UniProt A0JNW5) | -0.01 | 0 | -0.037 | 0.031 | -0.051 | -0.024 | -0.052 | 0.05 | -0.02 | -0.029 | -0.027 | 0.038 | 0.093 | -0.073 | -0.08 | 0.179 | 0.05 | 0.034 | -0.006 | -0.046
8 | WDR37 isoform 2 (UniProt Q9Y2I8) | -0.094 | -0.01 | 0.207 | -0.019 | -0.077 | 0 | 0.064 | -0.108 | 0.084 | -0.007 | 0.033 | 0.117 | -0.063 | 0.081 | -0.018 | 0.034 | -0.006 | -0.029 | 0.035 | 0.046
9 | TNFRSF10A (UniProt O00220) | -0.038 | -0.012 | 0.02 | 0.04 | -0.052 | 0.039 | 0.017 | 0.02 | 0.031 | 0.056 | -0.046 | 0.028 | -0.035 | 0.058 | -0.021 | 0.024 | -0.012 | -0.002 | -0.073 | 0.304 (active)
10 | VPS41 (UniProt P49754) | -0.02 | -0.077 | -0.046 | 0.034 | -0.055 | -0.041 | 0.023 | -0.001 | -0.011 | 0.103 | 0.004 | -0.085 | 0.015 | -0.068 | 0.038 | -0.032 | -0.002 | -0.063 | 0.008 | -0.028
11 | TRABD (UniProt Q9H4I3) |  | 0.003 | -0.151 | 0.06 | 0.131 | -0.096 | 0.073 |  | -0.01 | -0.033 | 0.001 | 0.051 | 0.11 | 0.167 | -0.109 | 0.198 | 0.149 | -0.006 | 0.081 | 0.15
12 | TVP23C (UniProt Q96ET8) | 0.025 |  | -0.135 | 0 | 0.042 | 0.039 | -0.205 | 0.015 | 0.129 | 0.067 |  |  | -0.006 | -0.124 | 0.007 | -0.024 |  | 0.235 | -0.14 | -0.029
13 | XRCC1 (UniProt P18887) | 0.008 | -0.264 | -0.029 | 0.055 | 0.05 |  |  | 0.148 |  |  | -0.129 | 0.088 | -0.018 | -0.045 |  |  |  |  |  | -0.065
14 | UBXN8 (UniProt O00124) | -0.054 | 0.027 | 0.102 | -0.144 |  | 0.065 | -0.568 (active) | -0.112 | 0.094 | -0.095 |  | 0.069 | -0.028 | -0.116 |  | -0.035 |  |  | 0.023 | -0.002
15 | WDR75 (UniProt Q8IWA0) | -0.109 |  | 0.147 | 0.173 |  | 0.144 |  | 0.162 |  | -0.197 | -0.071 |  | -0.078 | 0.177 | -0.054 | -0.04 | 0.198 | -0.078 | -0.011 | 
16 | WARS1 (UniProt G3V227) | 0.003 |  | -0.065 | -0.053 |  | -0.001 |  | 0.021 |  | 0.3 |  |  | 0.086 | -0.047 |  |  |  |  |  | 
17 | WARS1 (UniProt G3V5U1) |  | 0.315 |  |  |  |  | 0.228 |  | -0.451 |  | -0.557 | 0.025 |  |  | 0.391 |  |  | -0.105 |  | 
18 | TMEM41A (UniProt Q96HV5) | 0.03 | -0.057 |  | -0.068 | 0.008 | 0.003 | -0.009 | -0.011 | 0.025 | -0.012 | -0.123 | -0.158 |  | 0.024 | -0.096 | 0.088 | 0.034 | 0.092 | -0.106 | -0.047
